Experiment [1] addresses T1, Serine/threonine-protein kinase Nek9 (Homo sapiens) (UniProt Q8TD19).
T1 sequence (whole entry): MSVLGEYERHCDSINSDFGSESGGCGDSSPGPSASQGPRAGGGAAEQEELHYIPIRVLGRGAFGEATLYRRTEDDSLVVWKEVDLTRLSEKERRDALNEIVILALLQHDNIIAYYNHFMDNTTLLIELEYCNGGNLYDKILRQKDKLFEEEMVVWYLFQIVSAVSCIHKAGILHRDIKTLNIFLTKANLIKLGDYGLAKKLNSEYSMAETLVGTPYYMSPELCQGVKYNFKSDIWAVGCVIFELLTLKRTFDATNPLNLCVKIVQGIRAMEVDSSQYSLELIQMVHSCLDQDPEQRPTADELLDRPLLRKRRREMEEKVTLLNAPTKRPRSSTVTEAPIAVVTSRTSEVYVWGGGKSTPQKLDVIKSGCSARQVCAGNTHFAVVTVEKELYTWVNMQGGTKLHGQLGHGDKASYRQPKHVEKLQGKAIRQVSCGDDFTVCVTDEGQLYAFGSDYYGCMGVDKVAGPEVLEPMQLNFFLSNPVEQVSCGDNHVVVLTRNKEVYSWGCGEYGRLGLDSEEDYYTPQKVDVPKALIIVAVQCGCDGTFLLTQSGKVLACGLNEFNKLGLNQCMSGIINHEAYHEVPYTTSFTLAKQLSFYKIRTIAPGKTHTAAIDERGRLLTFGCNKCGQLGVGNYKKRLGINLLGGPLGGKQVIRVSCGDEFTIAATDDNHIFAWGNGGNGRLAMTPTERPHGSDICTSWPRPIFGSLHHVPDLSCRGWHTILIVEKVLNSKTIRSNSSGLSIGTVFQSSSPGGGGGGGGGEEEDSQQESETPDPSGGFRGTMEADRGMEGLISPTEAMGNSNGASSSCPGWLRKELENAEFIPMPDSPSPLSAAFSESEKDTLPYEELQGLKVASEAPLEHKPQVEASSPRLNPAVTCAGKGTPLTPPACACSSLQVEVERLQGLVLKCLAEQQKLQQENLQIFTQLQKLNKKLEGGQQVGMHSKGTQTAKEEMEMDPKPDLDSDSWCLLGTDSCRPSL
The following applies: at 1 µM.

Experiment [2] addresses Serine/threonine-protein kinase PLK1 (Homo sapiens) (UniProt P53350). The following applies: at 0.1 µM.
For experiment [3] the target is unchanged. The following applies: at 1 µM.
Experiment [4] has as its target T2, Dual specificity protein kinase TTK (Homo sapiens) (UniProt P33981).
T2 sequence (whole entry): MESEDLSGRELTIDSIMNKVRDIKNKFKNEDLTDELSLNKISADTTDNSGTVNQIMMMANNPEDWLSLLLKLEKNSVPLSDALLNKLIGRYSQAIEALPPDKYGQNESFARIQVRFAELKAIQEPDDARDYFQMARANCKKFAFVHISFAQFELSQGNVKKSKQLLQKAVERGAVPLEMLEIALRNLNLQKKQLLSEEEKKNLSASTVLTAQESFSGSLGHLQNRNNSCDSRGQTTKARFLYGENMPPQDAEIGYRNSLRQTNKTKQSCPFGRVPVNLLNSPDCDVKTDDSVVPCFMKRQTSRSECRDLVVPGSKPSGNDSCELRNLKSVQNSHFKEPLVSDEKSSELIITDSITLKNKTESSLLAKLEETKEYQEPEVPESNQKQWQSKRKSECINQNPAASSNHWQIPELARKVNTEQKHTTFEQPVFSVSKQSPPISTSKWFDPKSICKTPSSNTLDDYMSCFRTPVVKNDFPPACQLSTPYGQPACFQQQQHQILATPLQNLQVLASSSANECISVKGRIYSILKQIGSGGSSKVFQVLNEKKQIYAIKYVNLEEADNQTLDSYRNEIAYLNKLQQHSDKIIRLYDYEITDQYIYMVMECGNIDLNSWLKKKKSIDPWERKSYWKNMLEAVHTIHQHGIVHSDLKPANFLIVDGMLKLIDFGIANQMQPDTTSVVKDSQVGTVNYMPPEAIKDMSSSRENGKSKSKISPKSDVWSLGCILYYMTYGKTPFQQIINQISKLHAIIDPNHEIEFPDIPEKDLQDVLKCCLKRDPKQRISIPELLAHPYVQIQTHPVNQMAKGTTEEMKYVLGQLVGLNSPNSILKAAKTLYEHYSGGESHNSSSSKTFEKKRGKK
The following applies: at 0.1 µM.

Experiment [5] relates to T3, Receptor-type tyrosine-protein kinase FLT3 (Homo sapiens), P36888 [D835Y].
T3 sequence (whole entry): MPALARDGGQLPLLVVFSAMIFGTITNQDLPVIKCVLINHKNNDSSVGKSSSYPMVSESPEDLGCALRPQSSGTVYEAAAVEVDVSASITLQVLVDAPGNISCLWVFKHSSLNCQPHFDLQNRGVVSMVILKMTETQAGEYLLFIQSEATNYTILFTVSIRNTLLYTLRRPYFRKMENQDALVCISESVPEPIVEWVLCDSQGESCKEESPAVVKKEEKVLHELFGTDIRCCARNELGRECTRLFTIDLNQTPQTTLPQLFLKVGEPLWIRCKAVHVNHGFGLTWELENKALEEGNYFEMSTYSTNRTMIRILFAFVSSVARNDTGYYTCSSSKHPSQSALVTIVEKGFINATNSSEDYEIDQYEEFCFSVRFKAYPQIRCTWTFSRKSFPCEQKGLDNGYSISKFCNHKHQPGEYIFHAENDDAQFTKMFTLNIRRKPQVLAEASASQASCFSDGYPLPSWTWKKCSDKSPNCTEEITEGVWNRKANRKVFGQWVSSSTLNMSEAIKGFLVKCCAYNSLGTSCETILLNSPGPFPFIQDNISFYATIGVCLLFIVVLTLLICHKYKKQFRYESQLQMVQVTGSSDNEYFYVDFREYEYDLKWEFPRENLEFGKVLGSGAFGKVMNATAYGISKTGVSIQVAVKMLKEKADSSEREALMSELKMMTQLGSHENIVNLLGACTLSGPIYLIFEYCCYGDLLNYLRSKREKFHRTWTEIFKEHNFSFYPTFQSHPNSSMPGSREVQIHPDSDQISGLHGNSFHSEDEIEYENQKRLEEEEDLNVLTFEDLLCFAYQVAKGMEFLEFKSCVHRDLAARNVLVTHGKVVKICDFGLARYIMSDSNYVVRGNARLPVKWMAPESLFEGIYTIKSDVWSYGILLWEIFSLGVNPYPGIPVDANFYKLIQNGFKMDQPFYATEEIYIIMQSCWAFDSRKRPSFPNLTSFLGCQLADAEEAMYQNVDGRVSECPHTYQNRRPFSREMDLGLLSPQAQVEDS
The following applies: at 1 µM.

In experiment [6] the target is Vascular endothelial growth factor receptor 3 (Homo sapiens) (UniProt P35916). To be noted: at 0.1 µM.
Sequence of Vascular endothelial growth factor receptor 3 (Homo sapiens) (P35916 whole entry): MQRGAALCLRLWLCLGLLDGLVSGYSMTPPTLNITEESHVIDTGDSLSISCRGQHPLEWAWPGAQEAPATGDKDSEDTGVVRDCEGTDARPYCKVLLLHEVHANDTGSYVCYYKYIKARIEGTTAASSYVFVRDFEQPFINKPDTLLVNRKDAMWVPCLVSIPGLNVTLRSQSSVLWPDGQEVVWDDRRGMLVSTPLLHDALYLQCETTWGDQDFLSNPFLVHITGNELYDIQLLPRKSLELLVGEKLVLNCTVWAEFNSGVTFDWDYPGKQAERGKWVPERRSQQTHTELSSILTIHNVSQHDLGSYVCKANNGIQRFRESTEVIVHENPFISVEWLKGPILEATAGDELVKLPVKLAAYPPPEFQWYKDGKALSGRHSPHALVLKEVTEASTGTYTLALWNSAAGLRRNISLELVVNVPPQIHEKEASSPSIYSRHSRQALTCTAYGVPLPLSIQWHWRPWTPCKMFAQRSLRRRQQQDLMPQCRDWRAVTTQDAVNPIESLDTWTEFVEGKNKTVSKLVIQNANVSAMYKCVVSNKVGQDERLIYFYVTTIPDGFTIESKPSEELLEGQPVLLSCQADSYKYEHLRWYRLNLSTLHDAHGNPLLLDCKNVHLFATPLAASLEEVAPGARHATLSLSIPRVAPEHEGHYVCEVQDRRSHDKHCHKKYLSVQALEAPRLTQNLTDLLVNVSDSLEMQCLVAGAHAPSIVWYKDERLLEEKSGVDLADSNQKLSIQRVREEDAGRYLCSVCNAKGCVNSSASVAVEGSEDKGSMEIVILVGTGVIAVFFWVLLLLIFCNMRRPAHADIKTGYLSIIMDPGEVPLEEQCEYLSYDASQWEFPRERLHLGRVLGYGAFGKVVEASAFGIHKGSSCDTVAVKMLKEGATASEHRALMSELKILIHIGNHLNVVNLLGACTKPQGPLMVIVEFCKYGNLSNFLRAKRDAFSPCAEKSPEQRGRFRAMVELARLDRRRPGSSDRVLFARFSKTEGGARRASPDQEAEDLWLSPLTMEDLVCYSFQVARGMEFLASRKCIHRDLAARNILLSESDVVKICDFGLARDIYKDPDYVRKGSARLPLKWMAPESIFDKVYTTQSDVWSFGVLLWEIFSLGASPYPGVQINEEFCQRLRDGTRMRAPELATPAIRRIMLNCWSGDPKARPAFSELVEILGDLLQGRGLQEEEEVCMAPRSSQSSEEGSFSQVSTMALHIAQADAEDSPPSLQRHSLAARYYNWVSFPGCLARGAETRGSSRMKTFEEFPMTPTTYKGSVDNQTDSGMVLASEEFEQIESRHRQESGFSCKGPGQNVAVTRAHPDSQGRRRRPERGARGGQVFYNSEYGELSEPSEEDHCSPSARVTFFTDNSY
For experiment [7] the target is unchanged. The following applies: at 1 µM.
The target of experiment [8] is Macrophage colony-stimulating factor 1 receptor (Homo sapiens) (UniProt P07333). The following applies: at 0.1 µM.
Experiment [9] shares this target. To be noted: at 1 µM.
The target of experiment [10] is Tyrosine-protein kinase Fyn (Homo sapiens) (UniProt P06241). The following applies: at 0.1 µM.
Sequence of Tyrosine-protein kinase Fyn (Homo sapiens) (P06241 2-537 limits assumed): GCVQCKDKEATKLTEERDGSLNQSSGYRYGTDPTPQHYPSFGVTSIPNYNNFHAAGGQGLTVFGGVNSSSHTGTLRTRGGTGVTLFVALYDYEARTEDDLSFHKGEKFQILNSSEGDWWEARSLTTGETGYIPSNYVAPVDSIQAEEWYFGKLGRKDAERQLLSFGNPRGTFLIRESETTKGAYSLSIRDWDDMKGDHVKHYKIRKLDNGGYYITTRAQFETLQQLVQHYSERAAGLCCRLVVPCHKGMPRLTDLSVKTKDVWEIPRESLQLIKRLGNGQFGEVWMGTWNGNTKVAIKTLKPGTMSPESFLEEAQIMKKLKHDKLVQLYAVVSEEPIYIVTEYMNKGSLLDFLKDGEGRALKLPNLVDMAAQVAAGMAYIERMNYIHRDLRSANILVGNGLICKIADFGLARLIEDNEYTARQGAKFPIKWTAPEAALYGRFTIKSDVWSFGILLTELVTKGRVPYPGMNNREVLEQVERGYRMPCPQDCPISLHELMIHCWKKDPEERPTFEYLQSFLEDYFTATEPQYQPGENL
Experiment [11] has the same target. The following applies: at 1 µM.
Experiment [12] concerns the target Tyrosine-protein kinase HCK (Homo sapiens) (UniProt P08631). The following applies: at 0.1 µM.
The target is the same in experiment [13]. To be noted: at 1 µM.
Experiment [14] concerns the target Insulin-like growth factor 1 receptor (Homo sapiens) (UniProt P08069). The following applies: at 0.1 µM.
Experiment [15] shares this target. To be noted: at 1 µM.
Experiment [16] addresses Insulin receptor (Homo sapiens) (UniProt P06213). The following applies: at 0.1 µM.
For experiment [17] the target is unchanged. The following applies: at 1 µM.
In experiment [18] the target is Insulin receptor-related protein (Homo sapiens) (UniProt P14616). The following applies: at 0.1 µM.
Experiment [19] has the same target. The following applies: at 1 µM.
Experiment [20] deals with T4, Tyrosine-protein kinase ITK/TSK (Homo sapiens) (UniProt Q08881).
T4 sequence (whole entry): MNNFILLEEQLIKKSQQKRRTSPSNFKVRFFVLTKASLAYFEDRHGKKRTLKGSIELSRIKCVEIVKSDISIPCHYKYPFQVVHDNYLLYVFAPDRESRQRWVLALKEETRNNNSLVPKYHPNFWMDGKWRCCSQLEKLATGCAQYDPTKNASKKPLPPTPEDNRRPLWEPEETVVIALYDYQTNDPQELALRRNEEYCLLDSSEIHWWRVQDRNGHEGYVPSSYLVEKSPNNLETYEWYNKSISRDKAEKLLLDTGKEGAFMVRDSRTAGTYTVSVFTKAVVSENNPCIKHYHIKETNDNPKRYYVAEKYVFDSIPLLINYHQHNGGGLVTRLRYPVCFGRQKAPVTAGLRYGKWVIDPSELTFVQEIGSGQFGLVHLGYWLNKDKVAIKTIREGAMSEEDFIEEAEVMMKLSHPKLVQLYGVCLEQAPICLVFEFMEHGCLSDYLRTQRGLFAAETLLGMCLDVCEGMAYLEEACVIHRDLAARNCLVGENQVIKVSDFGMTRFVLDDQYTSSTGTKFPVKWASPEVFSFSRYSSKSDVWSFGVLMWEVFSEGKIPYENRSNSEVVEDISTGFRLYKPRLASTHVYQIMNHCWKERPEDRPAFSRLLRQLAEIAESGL
To be noted: at 0.1 µM.

3 compounds from ChEMBL document CHEMBL1961873, “Compounds: GSK PKIS; Assays: Nanosyn kinase panel” (2012) can be followed below.

Sequence of Serine/threonine-protein kinase PLK1 (Homo sapiens) (P53350 whole entry): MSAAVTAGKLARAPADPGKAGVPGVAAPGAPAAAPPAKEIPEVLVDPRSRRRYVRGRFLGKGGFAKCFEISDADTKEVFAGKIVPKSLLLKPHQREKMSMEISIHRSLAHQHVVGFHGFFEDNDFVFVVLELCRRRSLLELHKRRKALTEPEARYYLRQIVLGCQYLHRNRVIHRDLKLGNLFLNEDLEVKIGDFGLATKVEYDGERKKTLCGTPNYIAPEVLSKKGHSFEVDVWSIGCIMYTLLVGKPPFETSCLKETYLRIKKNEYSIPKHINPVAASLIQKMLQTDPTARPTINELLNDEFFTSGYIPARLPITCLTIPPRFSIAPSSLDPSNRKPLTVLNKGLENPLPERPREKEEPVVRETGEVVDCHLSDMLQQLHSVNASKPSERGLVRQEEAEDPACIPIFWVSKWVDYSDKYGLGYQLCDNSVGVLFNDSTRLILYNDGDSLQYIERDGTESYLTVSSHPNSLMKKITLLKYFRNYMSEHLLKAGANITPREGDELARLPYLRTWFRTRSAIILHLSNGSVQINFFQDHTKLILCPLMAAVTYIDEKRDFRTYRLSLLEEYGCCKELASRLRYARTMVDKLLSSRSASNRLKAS
Sequence of Insulin-like growth factor 1 receptor (Homo sapiens) (P08069 31-736 limits assumed): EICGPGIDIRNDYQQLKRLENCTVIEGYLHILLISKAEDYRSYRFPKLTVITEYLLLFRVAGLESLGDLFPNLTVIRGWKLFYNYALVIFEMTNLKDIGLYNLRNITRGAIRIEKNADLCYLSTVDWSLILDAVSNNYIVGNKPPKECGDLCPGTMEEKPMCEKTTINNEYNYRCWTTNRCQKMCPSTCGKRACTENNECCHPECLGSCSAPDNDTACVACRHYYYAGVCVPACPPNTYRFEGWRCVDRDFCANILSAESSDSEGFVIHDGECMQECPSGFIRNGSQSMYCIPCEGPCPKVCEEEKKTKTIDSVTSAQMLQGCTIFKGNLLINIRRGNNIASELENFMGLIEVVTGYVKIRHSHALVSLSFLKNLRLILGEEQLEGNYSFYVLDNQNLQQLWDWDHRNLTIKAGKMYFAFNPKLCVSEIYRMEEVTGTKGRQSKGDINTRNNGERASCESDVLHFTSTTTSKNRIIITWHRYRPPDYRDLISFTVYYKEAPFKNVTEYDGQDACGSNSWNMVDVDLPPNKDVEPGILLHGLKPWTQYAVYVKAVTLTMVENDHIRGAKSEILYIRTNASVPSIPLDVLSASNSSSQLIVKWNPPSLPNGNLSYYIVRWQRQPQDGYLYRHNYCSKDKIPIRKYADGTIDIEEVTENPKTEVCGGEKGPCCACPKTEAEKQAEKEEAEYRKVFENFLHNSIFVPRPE
Sequence of Insulin-like growth factor 1 receptor (Homo sapiens) (P08069 741-1367 limits assumed): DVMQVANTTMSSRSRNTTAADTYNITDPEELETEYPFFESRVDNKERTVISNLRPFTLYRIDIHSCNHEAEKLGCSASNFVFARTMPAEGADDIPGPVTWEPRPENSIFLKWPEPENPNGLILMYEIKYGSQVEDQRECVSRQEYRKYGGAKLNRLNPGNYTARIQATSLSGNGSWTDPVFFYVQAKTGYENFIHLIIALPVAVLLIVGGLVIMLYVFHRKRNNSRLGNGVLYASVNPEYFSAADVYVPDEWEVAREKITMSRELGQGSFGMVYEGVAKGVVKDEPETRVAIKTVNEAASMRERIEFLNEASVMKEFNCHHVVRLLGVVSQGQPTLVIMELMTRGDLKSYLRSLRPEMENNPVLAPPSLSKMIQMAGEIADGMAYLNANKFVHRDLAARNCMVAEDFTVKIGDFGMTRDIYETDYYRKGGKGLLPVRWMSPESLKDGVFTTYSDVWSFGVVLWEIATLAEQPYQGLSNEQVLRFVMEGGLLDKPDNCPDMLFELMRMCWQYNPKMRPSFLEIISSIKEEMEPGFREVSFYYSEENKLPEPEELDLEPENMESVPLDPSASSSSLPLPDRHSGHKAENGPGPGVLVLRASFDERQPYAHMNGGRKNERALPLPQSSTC
Sequence of Tyrosine-protein kinase HCK (Homo sapiens) (P08631 2-526 limits assumed): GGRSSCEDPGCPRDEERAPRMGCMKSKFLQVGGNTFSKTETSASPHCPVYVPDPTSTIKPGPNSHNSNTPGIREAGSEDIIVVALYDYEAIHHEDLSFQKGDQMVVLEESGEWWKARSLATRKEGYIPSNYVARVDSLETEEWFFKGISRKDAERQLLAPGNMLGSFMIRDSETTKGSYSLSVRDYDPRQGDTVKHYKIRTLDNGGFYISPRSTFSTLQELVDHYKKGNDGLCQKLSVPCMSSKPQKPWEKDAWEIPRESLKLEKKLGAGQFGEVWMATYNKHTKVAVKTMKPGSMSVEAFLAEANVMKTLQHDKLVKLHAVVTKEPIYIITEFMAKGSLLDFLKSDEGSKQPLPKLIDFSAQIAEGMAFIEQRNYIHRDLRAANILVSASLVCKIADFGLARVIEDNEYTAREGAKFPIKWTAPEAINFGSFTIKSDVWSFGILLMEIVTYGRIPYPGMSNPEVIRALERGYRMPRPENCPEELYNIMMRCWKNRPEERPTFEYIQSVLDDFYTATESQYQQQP

The inhibition is the drop in the measured response relative to a control, in per cent. On to `CCN(CC)Cc1ccc(Nc2nccc(-c3cnn4ncccc34)n2)cc1`, for which the inhibition in experiment [1] is 13.7%; in experiment [2] it was 5.43%; in experiment [3], 8.15%; in [4], 12.4%; in experiment [5] it was 17.1%; in experiment [6], -5.53%. The inhibition was 0.13% in experiment [7]; 29.6% in experiment [8]; 68.9% in experiment [9]; -1.69% in experiment [10]; 5.04% in [11]; 4.93% in experiment [12]. Also, the inhibition was 13.5% in experiment [13]; 3.11% in [14]; 54.6% in [15]; 21.9% in experiment [16]; 73.2% in experiment [17]; 2.45% in experiment [18]. Further, the inhibition in experiment [19] was 7.36%; in experiment [20], -3.08%.
Take `CCC(=O)Nc1ccc(C)c(-c2ccc(C(=O)NCC3CC3)cc2)c1`: the inhibition is 10.2% in experiment [1]; 5.02% in experiment [2]; 4.61% in experiment [3]; 8.14% in experiment [4]; 3.02% in experiment [5]; 3.63% in experiment [6]. Also, the inhibition in experiment [7] was -1.74%; in experiment [8], -2.39%; in experiment [9], 2.95%; in [10], 1.58%; in experiment [11] it was 4.1%; in experiment [12], 5.93%. The inhibition came to 4.04% in [13]; 3.84% in experiment [14]; 1.32% in experiment [15]; 4.28% in [16]; 5.36% in [17]; 0% in experiment [18]. For the same compound, the inhibition in experiment [19] was 1.59%; in experiment [20] it was -0.06%.
For `COc1cc(Nc2ncc3c(C)nc(-c4cccc(C(F)(F)F)c4)n3n2)cc(OC)c1OC`, the inhibition in [1] is 86.1%; in experiment [4], 8.36%; in experiment [5], 35.8%; in [6], -1.5%; in experiment [7], 2.6%; in [8] it was 32.9%. For the same compound, the inhibition in [9] was determined as 79.8%; in [10] it was 6.79%; in [11], 39.7%; in experiment [12], 6.2%; in experiment [13] it was 22.6%; in experiment [14] it was 2.62%. The inhibition was determined as 5.74% in experiment [15]; 5.92% in [16]; 8.95% in experiment [17]; 1.64% in experiment [18]; 3.39% in experiment [19]; 2.02% in experiment [20].
